Experiments:
Assay in all cases: PBM binding z-score (relative to random genomic background probes); higher = stronger binding; sequences stand for … in GC…GCGATTGACAGCGTAGAATGAAGG
[1] = system: FXR:RXRa (NR concentration 270 nM, RXRa partner concentration 90 nM)
In short: (§1)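 The probes on custom Agilent 4×180K protein-binding microarrays were double-stranded, with 34-nt variable regions bearing direct-repeat seeds, single-nucleotide variants, half-site ablations and random human genomic background sequences. Incubation lasted 1 h with ligand-free nuclear receptor dimers in PBS pH 7.4, 2% milk, 0.02% Triton X-100, 1 mM DTT, 0.2 mg/mL BSA and 0.4 mg/ml salmon testes DNA. Antibodies against each partner (one per run) detected bound dimers, and fluorescence scans were regression-normalized. Binding z-scores take the random background probes as reference.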

[2] = system: LXRa:RXRa (NR concentration 270 nM, RXRa partner concentration 90 nM)
In short: as §1

[3] = system: LXRa homodimer (NR concentration 270 nM)
In short: as §1

[4] = system: LXRb:RXRa (NR concentration 270 nM, RXRa partner concentration 90 nM)
In short: as §1

[5] = system: LXRb homodimer (NR concentration 270 nM)
In short: as §1

[6] = system: PPARa:RXRa (NR concentration 270 nM, RXRa partner concentration 90 nM)
In short: as §1

[7] = system: PPARg:RXRa (NR concentration 180 nM, RXRa partner concentration 90 nM)
In short: as §1

[8] = system: PPARg:RXRa 270nM:90nM, anti-RXR (NR concentration 270 nM, RXRa partner concentration 90 nM)
In short: as §1

[9] = system: PPARg:RXRa 30nM:10nM, anti-RXR (NR concentration 30 nM, RXRa partner concentration 10 nM)
In short: as §1

[10] = system: PPARg:RXRa 90nM:30nM, anti-RXR (NR concentration 90 nM, RXRa partner concentration 30 nM)
In short: as §1

[11] = system: PPARg:RXRa DBDmut IVT, anti-RXR (DBD mutation: RXRa K156A/R161A, NR concentration 270 nM, RXRa partner concentration 90 nM)
In short: as §1

[12] = system: PPARg:RXRa IVT, anti-PPARg (NR concentration 270 nM, RXRa partner concentration 90 nM)
In short: as §1

[13] = system: PPARg DBDmut:RXRa IVT, anti-PPARg (DBD mutation: PPARg1 K132A/R137A, NR concentration 270 nM, RXRa partner concentration 90 nM)
In short: as §1

[14] = system: PPARg DBDmut IVT, anti-PPARg (DBD mutation: PPARg1 K132A/R137A, NR concentration 270 nM)
In short: as §1

[15] = system: PPARg homodimer (NR concentration 180 nM)
In short: as §1

[16] = system: PXR:RXRa (NR concentration 270 nM, RXRa partner concentration 90 nM)
In short: as §1

[17] = system: PXR homodimer (NR concentration 270 nM)
In short: as §1

[18] = system: RARa:RXR (NR concentration 270 nM, RXRa partner concentration 90 nM)
In short: as §1

[19] = system: RARa homodimer (NR concentration 270 nM)
In short: as §1

[20] = system: RARb:RXRa (NR concentration 270 nM, RXRa partner concentration 90 nM)
In short: as §1

Sequence | PBM binding z-score [1] | PBM binding z-score [2] | PBM binding z-score [3] | PBM binding z-score [4] | PBM binding z-score [5] | PBM binding z-score [6] | PBM binding z-score [7] | PBM binding z-score [8] | PBM binding z-score [9] | PBM binding z-score [10] | PBM binding z-score [11] | PBM binding z-score [12] | PBM binding z-score [13] | PBM binding z-score [14] | PBM binding z-score [15] | PBM binding z-score [16] | PBM binding z-score [17] | PBM binding z-score [18] | PBM binding z-score [19] | PBM binding z-score [20]
TGTTGTAGATCAAAGGTTAAGAAAGCCGAAGCCT | 1.59 | 2.17 | 0.185 | 1.96 | 0.623 | 4.47 | 7.96 | 7.88 | 7.16 | 9.01 | -0.0218 | 3.76 | 0.531 | 0.517 | 1.54 | 2.04 | 0.18 | 2.87 | 0.902 | 1.89
GCGACTGGGGCATCGGCAGGTTACCATAACTTAA | 0.0165 | -0.138 | -0.214 | 0.589 | -0.797 | 1.06 | 0.979 | 1.1 | -0.324 | 0.563 | 3.7 | 3.26 | -0.659 | -0.662 | 0.364 | 0.0639 | -0.275 | 0.387 | -0.205 | 0.954
GCTAGATGGTCAGTAAAAGGTCACACACCGGTCG | 3.28 | 4.21 | 4.31 | 4.17 | 0.588 | 4.58 | 2.79 | 3.94 | 1.99 | 3.21 | 0.38 | 2.57 | 0.624 | -0.0918 | 3.76 | 4.83 | 0.89 | 5.65 | 2.5 | 4.43
GCTTGTAGATCTAGGTTAAGAAAGACTAAGCTAA | -0.373 | -0.228 | -0.5 | -0.166 | -0.791 | 1.14 | 0.547 | 0.539 | 0.267 | 0.418 | 3.21 | 3.27 | 0.608 | 0.399 | -1.08 | -0.4 | -0.246 | 0.0619 | -0.0444 | 0.0938
TCATATAGGAAAAGGTGAAAGTCGAACGATATGA | 1.2 | 1.15 | -0.161 | 1.4 | -0.24 | 2.46 | 1.45 | 3.09 | 4.54 | 4.05 | 1.88 | 1.52 | 1.28 | 0.696 | 0.985 | 0.902 | -0.139 | 1.54 | 0.581 | 1.93
TCTTGTAGATCAAGCAGGTTCAGAAAGCCTGAGT | 0.0146 | 0.179 | -0.177 | 0.301 | -0.777 | 0.691 | -0.504 | 1.16 | 2.45 | 1.72 | 1.67 | 0.23 | -0.203 | -0.258 | -0.265 | 1.42 | 0.458 | 0.45 | -0.397 | -0.164
CCTGCTAGGTCATGGTCAGCTGATCTACAGTATG | 4.51 | 2.68 | -0.139 | 2.21 | -0.492 | 3.96 | 3.02 | 3.1 | 0.862 | 2.09 | 4.74 | 4.18 | 0.184 | 0.177 | 2.39 | 2.18 | -0.463 | 2.89 | -0.136 | 4.21
AGAATGAGGTTATTAAGATCATGGAATTGCGGTC | 1.63 | 1.62 | 0.0389 | 1.29 | -0.00587 | 2.75 | 1.91 | 2.37 | 0.464 | 1.49 | 3.59 | 3.1 | 0.789 | 1.06 | 0.459 | 1.53 | 1.15 | 1.53 | 0.293 | 1.36
CCTTACGGGTCACTGACAGGTTAAAGCATTTGGA | 5.65 | 4.59 | 0.409 | 3.69 | -0.38 | 5.05 | 4.6 | 4.5 | 1.97 | 3.25 | 3.63 | 4.02 | 0.71 | 0.495 | 4.09 | 3.98 | 0.033 | 5.21 | 0.619 | 3.94
ATATGTAGGCTAAGGGTCATTCAGGTTGGTTCGC | 3.79 | 3.76 | 1.84 | 3.73 | 1.39 | 6.17 | 10.2 | 8.9 | 9.28 | 9.65 | 5.51 | 6.21 | 1.21 | 1.43 | 2.35 | 4.78 | 1.76 | 4.17 | 0.917 | 3.36
CCGAGTAGGTTATGGGGAATTCAGGCAACGGTGA | 0.109 | 0.544 | 0.111 | 0.918 | 0.311 | 1.23 | 1.46 | 2.43 | 0.671 | 1.48 | 3.51 | 2.6 | -0.221 | 0.307 | 1.64 | 0.204 | 0.469 | 0.654 | 0.587 | 0.784
TCTTGTAGATCAATAGAGGTTATGAAAGTGCGCT | 0.99 | 3.56 | 0.696 | 1.68 | 0.325 | 1.9 | 0.356 | 2.08 | 2.99 | 2.41 | 1.9 | 1.34 | 0.208 | 0.487 | 0.327 | 2.9 | 0.0755 | 2.04 | 0.403 | 1.02
CAAACTGGGTCAAGGTCAAAGTCGGTTTGTGCCA | 6.14 | 4.7 | 2.42 | 4.41 | 0.882 | 5.96 | 9.55 | 7.65 | 6.43 | 7.63 | 8.04 | 8.43 | 4.25 | 1.48 | 4.04 | 5.26 | 2.48 | 5.2 | 1.14 | 4.95
TCTCGGAGGACACGAAGGTCAGAGCCTTCCAGAG | 1.54 | 1.56 | -0.0178 | 1.35 | -0.905 | 2.1 | 0.565 | 1.76 | 2.02 | 1.7 | 1.3 | 0.917 | -1.24 | -1.76 | 1.08 | 2.11 | 0.864 | 2.36 | 0.0341 | 3.33

— the supplement of paper PMC6555819
